The structures appear in SMILES notation. This is part of a sample that, as a whole, favours compounds with a hit. Of some 83,000 tested, about 20% had one in any assay.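 Interpretation: 100, growth as untreated; towards 0, rising growth inhibition; 0, no net growth; 0 to -100, cell death. Compounds scoring below 10 were considered active.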 The source made the active and inactive calls.

One test has as its system HCT-15 colon. Description: NCI-60 one-dose screen, 48 h (100 = growth as untreated, 0 = no growth, -100 = all killed). The note with it: 10 µM unless noted.
Take `CCCCCCOC(=O)c1cc(-c2ccc(F)cc2)nc2ccccc12`: the growth is 94.8% (inactive).

For the compound `CN1CCN(c2ccc(Nc3nc(NCCNS(=O)(=O)c4ccccc4)c4sccc4n3)cc2)CC1`, the growth is 95.2% (inactive).

Turning to `CN1CCN(Cc2ccc(NC(=O)c3cncc(C#Cc4cnc5ccc(O[C@@H]6CCOC6)nn45)c3)cc2C(F)(F)F)CC1`, the growth is -40.4% (active).

For `CC(C)(C)Nc1nc2c(OCCc3ccccc3)cccn2c1-c1ccc([N+](=O)[O-])cc1`, the growth is 15.8% (inactive).

For `N#Cc1c(-c2cccs2)cc(-c2cnccn2)nc1SCC(=O)N/N=C/c1ccc(Cl)cc1`, the growth was 98.5% (inactive).

Consider `CN(C)CCCOc1ccc(C(=C(c2ccccc2)C2CCCC2)c2ccc(OCCCN(C)C)cc2)cc1`, for which the growth was -89.2% (active).

As for `N#Cc1nc(-c2ccc(Cl)cc2)oc1N1CCC(S(=O)(=O)N2CCOCC2)CC1`, the growth is 105% (inactive).

Consider `CC(=O)C1=C(C)NC(NNc2ccccc2)=NC1c1ccc([N+](=O)[O-])cc1` (stereo not given), for which the growth is 67.9% (inactive).

With `COC(=O)c1ccc(NC2=C(Cl)C(=O)C(C)=C(C)C2=O)cc1`, the growth is 40% (inactive).

Turning to `C=C(C=O)[C@@H]1CC[C@]2(C(=O)O)CC[C@]3(C)C(CC[C@@H]4[C@@](C)(CCC#N)[C@H](C(=C)C=O)CC[C@]43C)[C@@H]12` (stereo not given in full), the growth was 4.88% (active).

As to `CCOC(=O)C1=C(C)NC(C)=C(C(=O)OC(C)C)C1c1cccc(C#N)c1` (stereo not given), the growth was 99.1% (inactive).

Take `CC1(C)CC[C@]23CC[C@]4(C)[C@H](CC[C@@H]5[C@@]6(C)CC[C@H](NCO)C(C)(C)[C@@H]6CC[C@]54C)[C@H]2[C@H]1OC3`: the growth was -13.5% (active).

In the case of `COc1ccc(C(=NNS(=O)(=O)c2ccc(C)cc2)c2ccccc2)cc1OC`, the growth is 96.6% (inactive).

Turning to `COc1cccc2c1C=CC1(O2)Oc2cccc(OC)c2C=C1C` (stereo not given), the growth is 24.9% (inactive).

As for `Cc1csc(/N=C(N)/N=C(\N)c2cccnc2)n1`, the growth is 42.7% (inactive).

Turning to `Cc1ccc(/C=N/Nc2nc(Nc3ccccc3)nc(Nc3ccc(S(N)(=O)=O)cc3)n2)cc1`, the growth was 53.5% (inactive).

Take `CCCC[n+]1ccc(SCC(=O)n2ccc3ccccc32)c2ccccc21`: the growth was 103% (inactive).

As to `O=[N+]([O-])c1ccc(NC(=S)NNC(=S)Nc2ccc(Br)cc2)cc1`, the growth is 42.1% (inactive).

Consider `CCOP(=O)(OCC)OC[C@]12CCC(C)(C)CC1C1=CC[C@@H]3[C@@]4(C)CCCNC(C)(C)[C@@H]4CC[C@@]3(C)[C@]1(C)CC2` (stereo not given in full), for which the growth is 44.3% (inactive).

Regarding `CNC(=O)Nc1ccc(Nc2cc(-c3ccc(-n4cccn4)cc3)[nH]n2)c(C)c1`, the growth was 103% (inactive).

Regarding `O=C(CCCCCCNC(=O)c1csc(Br)n1)NO`, the growth is 60.5% (inactive).

For `NS(=O)(=O)c1ccc(Nc2nc(N/N=C/c3ccc4c(c3)OCO4)nc(Nc3ccccc3)n2)cc1`, the growth is 82.7% (inactive).

Turning to `CCc1cc2c(cc1Cl)nc1c(=O)[nH]c(=O)nc-1n2CCOCC(C)C`, the growth is 47.4% (inactive).

In the case of `COc1cc(C(=O)c2cc(C(C)=O)c3cccc(C)n23)cc(OC)c1OC`, the growth was 17.9% (inactive).

Regarding `Nc1ncc(-c2ccc3ncnc(NCc4ccccc4)c3c2)cn1`, the growth is 42.8% (inactive).

As for `COc1ccc2c(c1)c(-c1nn3cc(-c4ccncc4)nc3s1)cn2C`, the growth was 60.7% (inactive).

The next test deals with HT29 colon. The test is described as above. The note with it: 10 µM unless noted.
On to `C#C[C@]1(O)CC[C@H]2[C@@H]3CC=C4c5sc(N(C)c6ccccc6)nc5CC[C@]4(C)[C@H]3CC[C@@]21C`, for which the growth is -3.51% (active).

With `CC(=O)c1c([Si](C)(C)C)c2cc(C#N)ccn2c1C(=O)c1ccc(Br)cc1`, the growth was 67.8% (inactive).

As for `O=C(CSc1nc2ccccc2c(=O)n1-c1ccc(Cl)c(Cl)c1)Nc1ccc(S(=O)(=O)Nc2ccc(Cl)nn2)cc1`, the growth is 96.6% (inactive).

On to `C#CCN(C)CCCOc1ccc(NCc2ccc(/C=C/C(=O)NO)cc2)cc1Cl`, for which the growth is 8.52% (active).

As for `O=C(NNc1nc2cc(F)cc(F)c2n2cccc12)c1cccnn1`, the growth was 30.2% (inactive).

Turning to `COc1ccc(/C(=N\NC(N)=S)c2ccc(Cl)cc2)cc1OC`, the growth was -1.79% (active).

For the compound `COc1ccc(-c2c(C(N)=O)c(N)n(Cc3nc4ccccc4[nH]3)c(=O)c2C#N)c(OC)c1`, the growth is 113% (inactive).

In the case of `Cc1cc(Br)ccc1-n1cc(C#N)c(N)c1C(=O)c1ccc(Br)cc1`, the growth was 102% (inactive).

On to `CN1CCN(Cc2ccc(NC(=O)c3cncc(C#Cc4cnc(N)nc4)c3)cc2C(F)(F)F)CC1`, for which the growth was 14.3% (inactive).

`CCOC(=O)c1c(NC(=O)c2ccc(C(F)(F)F)cc2)sc2c3c(ccc12)OCN(C)C3`: the growth is -81% (active).

With `O=C1CSC(c2cn(-c3ccccc3)nc2-c2ccc(Cl)cc2)N1c1ccccc1` (stereo not given), the growth is 106% (inactive).

Consider `COc1ccc(-c2c3c(cn2Cc2cccc(OC)c2)-c2oncc2CCC3)cc1`, for which the growth is 109% (inactive).

Consider `C#C[C@]1(O)CC[C@H]2[C@@H]3CC=C4c5sc(Nc6ccc(C)cn6)nc5CC[C@]4(C)[C@H]3CC[C@@]21C`, for which the growth was 1.03% (active).

Consider `CCCCCCOC(=O)c1cc(-c2ccc(F)cc2)nc2ccccc12`, for which the growth was 96.3% (inactive).

On to `CN1CCN(c2ccc(Nc3nc(NCCNS(=O)(=O)c4ccccc4)c4sccc4n3)cc2)CC1`, for which the growth was 99.6% (inactive).

As for `CN1CCN(Cc2ccc(NC(=O)c3cncc(C#Cc4cnc5ccc(O[C@@H]6CCOC6)nn45)c3)cc2C(F)(F)F)CC1`, the growth is -54.6% (active).

For `CC(C)(C)Nc1nc2c(OCCc3ccccc3)cccn2c1-c1ccc([N+](=O)[O-])cc1`, the growth is 52.3% (inactive).

On to `N#Cc1c(-c2cccs2)cc(-c2cnccn2)nc1SCC(=O)N/N=C/c1ccc(Cl)cc1`, for which the growth is 104% (inactive).

Take `CN(C)CCCOc1ccc(C(=C(c2ccccc2)C2CCCC2)c2ccc(OCCCN(C)C)cc2)cc1`: the growth is -86.3% (active).

As for `N#Cc1nc(-c2ccc(Cl)cc2)oc1N1CCC(S(=O)(=O)N2CCOCC2)CC1`, the growth is 98% (inactive).

As for `CC(=O)C1=C(C)NC(NNc2ccccc2)=NC1c1ccc([N+](=O)[O-])cc1` (stereo not given), the growth is 96.5% (inactive).

As for `COC(=O)c1ccc(NC2=C(Cl)C(=O)C(C)=C(C)C2=O)cc1`, the growth was 63.3% (inactive).

Turning to `C=C(C=O)[C@@H]1CC[C@]2(C(=O)O)CC[C@]3(C)C(CC[C@@H]4[C@@](C)(CCC#N)[C@H](C(=C)C=O)CC[C@]43C)[C@@H]12` (stereo not given in full), the growth is 0.538% (active).

Consider `CCOC(=O)C1=C(C)NC(C)=C(C(=O)OC(C)C)C1c1cccc(C#N)c1` (stereo not given), for which the growth was 108% (inactive).

On to `CC1(C)CC[C@]23CC[C@]4(C)[C@H](CC[C@@H]5[C@@]6(C)CC[C@H](NCO)C(C)(C)[C@@H]6CC[C@]54C)[C@H]2[C@H]1OC3`, for which the growth was 17.9% (inactive).

As to `COc1ccc(C(=NNS(=O)(=O)c2ccc(C)cc2)c2ccccc2)cc1OC`, the growth was 103% (inactive).

For `COc1cccc2c1C=CC1(O2)Oc2cccc(OC)c2C=C1C` (stereo not given), the growth was 6.27% (active).

On to `Cc1csc(/N=C(N)/N=C(\N)c2cccnc2)n1`, for which the growth is 59% (inactive).

For the compound `Cc1ccc(/C=N/Nc2nc(Nc3ccccc3)nc(Nc3ccc(S(N)(=O)=O)cc3)n2)cc1`, the growth is 54.8% (inactive).

Take `CCCC[n+]1ccc(SCC(=O)n2ccc3ccccc32)c2ccccc21`: the growth was 96.9% (inactive).

`O=[N+]([O-])c1ccc(NC(=S)NNC(=S)Nc2ccc(Br)cc2)cc1`: the growth is 95% (inactive).

Consider `CCOP(=O)(OCC)OC[C@]12CCC(C)(C)CC1C1=CC[C@@H]3[C@@]4(C)CCCNC(C)(C)[C@@H]4CC[C@@]3(C)[C@]1(C)CC2` (stereo not given in full), for which the growth is 42% (inactive).

Consider `CNC(=O)Nc1ccc(Nc2cc(-c3ccc(-n4cccn4)cc3)[nH]n2)c(C)c1`, for which the growth was 120% (inactive).

Regarding `O=C(CCCCCCNC(=O)c1csc(Br)n1)NO`, the growth was 17.2% (inactive).

On to `NS(=O)(=O)c1ccc(Nc2nc(N/N=C/c3ccc4c(c3)OCO4)nc(Nc3ccccc3)n2)cc1`, for which the growth was 40.2% (inactive).

`CCc1cc2c(cc1Cl)nc1c(=O)[nH]c(=O)nc-1n2CCOCC(C)C`: the growth was 24.3% (inactive).

For `COc1cc(C(=O)c2cc(C(C)=O)c3cccc(C)n23)cc(OC)c1OC`, the growth is 8.74% (active).

`Nc1ncc(-c2ccc3ncnc(NCc4ccccc4)c3c2)cn1`: the growth is 55.3% (inactive).

For the compound `COc1ccc2c(c1)c(-c1nn3cc(-c4ccncc4)nc3s1)cn2C`, the growth was 79.2% (inactive).

Source of the values: PubChem BioAssay (NCI).
